Assay [1] concerns MILI (PIWIL2) piRISC loaded with piRNA #1 (26 nt). The assay is described as follows: pre-steady-state target cleavage rate (min^-1); guide: piRNA #1 5'p-UGAGGUAGUAGGUUGUAUAGUAUCCA; higher = faster piRNA-guided slicing of the target. The following applies: auxiliary factor: 500 nM mouse GTSF1. In short, it runs like this:
(§1)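 The method was Cleave-'n-Seq, in which uncleaved targets from a transcribed, DNA-blocked target RNA library were sequenced after exposure to active affinity-purified piRISC carrying one synthetic guide, with or without GTSF1 partner protein. Reactions contained 0.1 nM library, 1 nM piRISC and, where present, 500 nM GTSF1 in HEPES–potassium acetate buffer at 33 °C for 0–8 or 0–960 min. Reads were normalised to depth and to weakly complementary targets, three trials were pooled, and k3 was capped at 0.0001 min^-1. The pre-steady-state cleavage rate came from a burst-and-steady-state fit.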

The subject of assay [2] is EfPiwi piRISC loaded with piRNA #1 (26 nt). The assay is described as follows: pre-steady-state target cleavage rate (min^-1); auxiliary factor: 500 nM Ephydatia muelleri Gtsf1; guide: piRNA #1 5'p-UGAGGUAGUAGGUUGUAUAGUAUCCA; MIWI and MILI are mouse PIWI proteins and EfPiwi is from a freshwater sponge; tags in brackets are library labels; higher = faster piRNA-guided slicing of the target. In short, it runs like this: as §1

± gives the standard deviation.

With GGAGACGAUACUUUACAACCAACUACCUCA, the “pre-steady-state target cleavage rate” value in assay [1] amounted to 0.00466 ± 0.0023. GGAGACGAUACAAUACAACCUACUACGUCA: the “pre-steady-state target cleavage rate” value in assay [1] was 0.102 ± 0.015; in assay [2] it was 0.00361 ± 0.0032. GGAGACCUUGACUAUACAACCUACUACCUCA: the figures for the “pre-steady-state target cleavage rate” value in assay [1] and in assay [2] were 0.163 ± 0.022 and 0.00922 ± 0.0051, respectively.

On to GGAGACCUAUGAUAUGUUGCUACUGACCUCA, for which the “pre-steady-state target cleavage rate” value in assay [1] was less than 0.0001. Turning to GGAGACCUAUCUAUGCAACCUACUACCUCA, the “pre-steady-state target cleavage rate” value in assay [1] turned out to be 0.122 ± 0.014; in assay [2] it was 0.00656 ± 0.0037.

With GGAGACCUAUCUAUACAUCCUACAACCUCA, the “pre-steady-state target cleavage rate” value in assay [1] is 0.165 ± 0.014.

Take GGAGACGAAACUUUACAACCUACUACCUCA: the “pre-steady-state target cleavage rate” value in assay [1] came out at 0.213 ± 0.03; in assay [2], 0.0147 ± 0.0064. Take GGAGACCUAUGUAAACAAGCUACUACCUCA: the “pre-steady-state target cleavage rate” value in assay [1] was 0.0459 ± 0.0073. As for “GGAGACCUAUGAUUACAACCUACUACCUCA [g2:g17:cont:t1A]”, the “pre-steady-state target cleavage rate” value in assay [1] is 0.00593 ± 0.0026; in assay [2], 0.00451 ± 0.0032. As to GGAGACGAUACUAUACAACCUACUAACUCA, the “pre-steady-state target cleavage rate” value in assay [1] was found to be 0.0612 ± 0.016; in assay [2], 0.00467 ± 0.0021. For the sequence GGAGUGGAUACUAUACAACCUACUUCCUCA, the “pre-steady-state target cleavage rate” value in assay [1] was found to be 0.00401 ± 0.0017; in assay [2], 0.00544 ± 0.0029. With GGAGUGGAUACUAUACAUCCUACUACCUCA, the “pre-steady-state target cleavage rate” value in assay [1] is 0.267 ± 0.014; in assay [2], 0.124 ± 0.044. As for GGAGACCUUUCUAUACAUCCUACUACCUCA, the “pre-steady-state target cleavage rate” value stood at 0.158 ± 0.013 in assay [1] and 0.00708 ± 0.0041 in assay [2]. As for GGAGACGAUACUAUGACAACCUACUACCUCA, the “pre-steady-state target cleavage rate” value was found to be 0.186 ± 0.017 in assay [1] and 0.00896 ± 0.0044 in assay [2].

As to GGAGUGGAUACUAUACAUCCUACAACCUCA, the entries for the “pre-steady-state target cleavage rate” value in assay [1] and in assay [2] were 0.165 ± 0.014 and 0.00378 ± 0.0019, respectively.

For the sequence GGAGUGUAUACUAUACAACCUACUACCUCA, the “pre-steady-state target cleavage rate” value in assay [1] turned out to be 0.167 ± 0.0094; in assay [2] it was 0.0133 ± 0.0057. Turning to GGAGUGGAUACUAUACAACCUACAUACCUCA, the “pre-steady-state target cleavage rate” value is 0.109 ± 0.011 in assay [1] and 0.00344 ± 0.0016 in assay [2].

For GGAGUGGUUACUAUACAACCUACUUCCUCA, the “pre-steady-state target cleavage rate” value worked out at 0.0036 ± 0.002 in assay [1] and 0.0027 ± 0.0013 in assay [2].

GGAGAGGAUACUAUACAAGCUACUACGUCA: the entries for the “pre-steady-state target cleavage rate” value in assay [1] and in assay [2] were 0.19 ± 0.02 and 0.00403 ± 0.0018, respectively. In the case of GGAGUGUGAUACUAUACAACCUACUACCUCA, the results for the “pre-steady-state target cleavage rate” value in assay [1] and in assay [2] were 0.179 ± 0.0087 and 0.0158 ± 0.0069, respectively. For the sequence GGAGAGGAUUCUAUACAACCUACUACCUCA, the “pre-steady-state target cleavage rate” value is 0.179 ± 0.011 in assay [1] and 0.0066 ± 0.0039 in assay [2]. With GGAGACGAUACUAUACAACCUACUGCCUCA, the “pre-steady-state target cleavage rate” value in assay [1] came to 0.11 ± 0.015; in assay [2], 0.00691 ± 0.0024.

For the sequence GGAGACCAUACAAUACAACCUACUACCUCA, the “pre-steady-state target cleavage rate” value in assay [1] was 0.189 ± 0.023; in assay [2], 0.0108 ± 0.0032. The matching figures for GGAGACGAAACUAUACAUCCUACUACCUCA: 0.255 ± 0.026 and 0.00655 ± 0.0027.

As for GGAGAGGAUACUUUACAAGCUACUACCUCA, the “pre-steady-state target cleavage rate” value in assay [1] worked out at 0.149 ± 0.014; in assay [2], 0.00384 ± 0.0021. As for GGAGACCAUACUAUACAACCUACUACCCUCA, the “pre-steady-state target cleavage rate” value was found to be 0.22 ± 0.024 in assay [1] and 0.00445 ± 0.0021 in assay [2]. With GGAGACCUAACGAUACAACCUACUACCUCA, the “pre-steady-state target cleavage rate” value in assay [1] was determined as 0.257 ± 0.053; in assay [2] it was 0.0136 ± 0.0071. Consider GGAGUGGUUAGUAUACAACCUACUACCUCA, for which the “pre-steady-state target cleavage rate” value in assay [1] was 0.105 ± 0.011; in assay [2], 0.00533 ± 0.0036. For the sequence GGAGACCAUUCUAUACAACCUAGUACCUCA, the “pre-steady-state target cleavage rate” value came to 0.0977 ± 0.022 in assay [1] and 0.00433 ± 0.0024 in assay [2]. As for GGAGUGGAUACUAUACAACCUACUACCUAA, the “pre-steady-state target cleavage rate” value in assay [1] stood at 0.105 ± 0.014; in assay [2], 0.151 ± 0.054.

With GGAGACCUAUCUAUACAACGUACUACCACA, the “pre-steady-state target cleavage rate” value in assay [1] was 0.0153 ± 0.0035; in assay [2], 0.00343 ± 0.0031. For GGAGUGGAUACUAAACUACCUACUACCUCA, in that order: 0.172 ± 0.011 and 0.00956 ± 0.0047. The matching figures for GGAGACCUAUCUGAUACAACCUACUACCUCA: 0.0421 ± 0.0081 and 0.00758 ± 0.0035. For the sequence GGAGUGGAUACUAAACAACGUACUACCUCA, the results for the “pre-steady-state target cleavage rate” value in assay [1] and in assay [2] were 0.0219 ± 0.0031 and 0.00304 ± 0.0013, respectively. For GGAGACCAUACUAUACACCUACUACCUCA, in that order: 0.0288 ± 0.0078 and 0.00694 ± 0.0042. For the sequence GGAGAGGAUACUAACAACCUACUACCUCA, the entries for the “pre-steady-state target cleavage rate” value in assay [1] and in assay [2] were 0.181 ± 0.013 and 0.00812 ± 0.0046, respectively. For GGAGACGAUACUAUACAACCUACUACUCA, in that order: 0.125 ± 0.019 and 0.00549 ± 0.0025.

In the case of GGAGAGGAUACUAUACAACCUACUACCCA, the “pre-steady-state target cleavage rate” value is 0.0505 ± 0.014 in assay [1] and 0.0052 ± 0.0025 in assay [2]. As for GGAGACGAGUACUAUACAACCUACUACCUCA, the “pre-steady-state target cleavage rate” value in assay [1] worked out at 0.176 ± 0.014; in assay [2] it was 0.0147 ± 0.0053. GGAGACCAUACUAUACAACUACUACCUCA: the “pre-steady-state target cleavage rate” value is 0.0423 ± 0.0075 in assay [1] and 0.00486 ± 0.0035 in assay [2]. With GGAGACGAUACUAGACAACCUACUACCUCA, the “pre-steady-state target cleavage rate” value in assay [1] is 0.171 ± 0.013; in assay [2], 0.00452 ± 0.0029.

Take GGAGACGAUACUAUACAACCUACUUCCUGA: the “pre-steady-state target cleavage rate” value in assay [1] worked out at 0.00812 ± 0.005; in assay [2], 0.00342 ± 0.002. Turning to GGAGACGAUACUAUACAACCUACUGACCUCA, the “pre-steady-state target cleavage rate” value worked out at 0.118 ± 0.015 in assay [1] and 0.00338 ± 0.0017 in assay [2]. For GGAGACCUAUGAAUCACAACCUACUACCUCA, in that order: 0.0111 ± 0.0034 and 0.00389 ± 0.0034. Regarding GGAGUGGAUACUAUACAUCCUACUAGCUCA, the “pre-steady-state target cleavage rate” value was 0.0444 ± 0.0086 in assay [1] and 0.00367 ± 0.0024 in assay [2]. For GGAGACGUUACUAUACAACGUACUACCUCA, in that order: 0.0206 ± 0.0027 and 0.00362 ± 0.0014. As to GGAGACCUUACUAUACAACCUACAACCUCA, the “pre-steady-state target cleavage rate” value in assay [1] worked out at 0.126 ± 0.016; in assay [2], 0.00341 ± 0.0024.

Consider GGAGACCAAACUAUACAACCUACUAGCUCA, for which the “pre-steady-state target cleavage rate” value is 0.0778 ± 0.029 in assay [1] and 0.00453 ± 0.0034 in assay [2]. Turning to GGAGACGAUACUAUAGAACCAACUACCUCA, the “pre-steady-state target cleavage rate” value in assay [1] was found to be 0.00326 ± 0.0028; in assay [2] it was 0.00377 ± 0.002. For GGAGACGAUACUAUACAACCUACUACUCUCA, the “pre-steady-state target cleavage rate” value in assay [1] is 0.244 ± 0.019; in assay [2] it was 0.00563 ± 0.0022.

The values are drawn from the supplement of paper PMC10338343.
